Assay results as given in the supplement of paper PMC4466140.

These binders were tested against AgAbp1 (assay: SPOT peptide array binding signal intensity (averaged, normalized) (arbitrary units (background-subtracted, floor 0; scale differs between SH3 domains)); higher = stronger binding of the SH3 domain to the peptide).
How it was run: (§1)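 Detection of bound protein relied on anti-GST antibody, an HRP anti-mouse secondary and luminol, with imaging and quantification in Genespotter. The bound protein was GST-fused SH3 domains from four yeast species, incubated at 10 μg/ml overnight at 4°C in TBS-based blocking buffer on cellulose membranes carrying synthetic 15-mer peptides with cysteines replaced by serines. Binding signal is normalized, background-subtracted spot intensity averaged over replicates, in arbitrary units that differ between domains.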

Binder	SPOT peptide array binding signal intensity
PPLPRAPPVPPATFE	16

These binders were tested against AgBbc1 in the same assay as above.
How it was run: as §1

Binder	SPOT peptide array binding signal intensity
PPLPRAPPVPPATFE	0.5

Each binder was assayed against AgBem1-D1 in the same assay as above.
How it was run: as §1

Binder	SPOT peptide array binding signal intensity
PPLPRAPPVPPATFE	40.5

These binders were tested against AgBzz1-D1 in the same assay as above.
How it was run: as §1

Binder	SPOT peptide array binding signal intensity
PPLPRAPPVPPATFE	18

These binders were tested against AgBzz1-D2 in the same assay as above.
How it was run: as §1

Binder	SPOT peptide array binding signal intensity
PPLPRAPPVPPATFE	≤ 0

The binders below were run against AgCyk3 in the same assay as above.
How it was run: as §1

Binder	SPOT peptide array binding signal intensity
PPLPRAPPVPPATFE	0.5

Each binder was assayed against AgFus1 in the same assay as above.
How it was run: as §1

Binder	SPOT peptide array binding signal intensity
PPLPRAPPVPPATFE	≤ 0

These binders were tested against AgHof1 in the same assay as above.
How it was run: as §1

Binder	SPOT peptide array binding signal intensity
PPLPRAPPVPPATFE	43.2

What follows are binders tested against AgHse1 in the same assay as above.
How it was run: as §1

Binder	SPOT peptide array binding signal intensity
PPLPRAPPVPPATFE	15

These binders were tested against AgLsb1 in the same assay as above.
How it was run: as §1

Binder	SPOT peptide array binding signal intensity
PPLPRAPPVPPATFE	17.2

What follows are binders tested against AgLsb4 in the same assay as above.
How it was run: as §1

Binder	SPOT peptide array binding signal intensity
PPLPRAPPVPPATFE	≤ 0

These binders were tested against AgMyo5 in the same assay as above.
How it was run: as §1

Binder	SPOT peptide array binding signal intensity
PPLPRAPPVPPATFE	434

These binders were tested against AgNbp2 in the same assay as above.
How it was run: as §1

Binder	SPOT peptide array binding signal intensity
PPLPRAPPVPPATFE	107

Each binder was assayed against AgRvs167 in the same assay as above.
How it was run: as §1

Binder	SPOT peptide array binding signal intensity
PPLPRAPPVPPATFE	≤ 0

Each binder was assayed against AgSho1 in the same assay as above.
How it was run: as §1

Binder	SPOT peptide array binding signal intensity
PPLPRAPPVPPATFE	6

Each binder was assayed against AgSla1-D1-D2 in the same assay as above.
How it was run: as §1

Binder	SPOT peptide array binding signal intensity
PPLPRAPPVPPATFE	5

The binders below were run against AgSla1-D3 in the same assay as above.
How it was run: as §1

Binder	SPOT peptide array binding signal intensity
PPLPRAPPVPPATFE	≤ 0

What follows are binders tested against CaAbp1-D1 in the same assay as above.
How it was run: as §1

Binder	SPOT peptide array binding signal intensity
PPLPRAPPVPPATFE	21.5

Each binder was assayed against CaAbp1-D2 in the same assay as above.
How it was run: as §1

Binder	SPOT peptide array binding signal intensity
PPLPRAPPVPPATFE	20

Each binder was assayed against CaBbc1 in the same assay as above.
How it was run: as §1

Binder	SPOT peptide array binding signal intensity
PPLPRAPPVPPATFE	79.2

Each binder was assayed against CaBem1-D1 in the same assay as above.
How it was run: as §1

Binder	SPOT peptide array binding signal intensity
PPLPRAPPVPPATFE	23

Each binder was assayed against CaBzz1-D1 in the same assay as above.
How it was run: as §1

Binder	SPOT peptide array binding signal intensity
PPLPRAPPVPPATFE	243

What follows are binders tested against CaBzz1-D2 in the same assay as above.
How it was run: as §1

Binder	SPOT peptide array binding signal intensity
PPLPRAPPVPPATFE	39.5

The binders below were run against CaCyk3 in the same assay as above.
How it was run: as §1

Binder	SPOT peptide array binding signal intensity
PPLPRAPPVPPATFE	1.5

These binders were tested against CaFus1 in the same assay as above.
How it was run: as §1

Binder	SPOT peptide array binding signal intensity
PPLPRAPPVPPATFE	47

The binders below were run against CaHof1 in the same assay as above.
How it was run: as §1

Binder	SPOT peptide array binding signal intensity
PPLPRAPPVPPATFE	1.5

The binders below were run against CaHse1 in the same assay as above.
How it was run: as §1

Binder	SPOT peptide array binding signal intensity
PPLPRAPPVPPATFE	≤ 0

Each binder was assayed against CaLsb1 in the same assay as above.
How it was run: as §1

Binder	SPOT peptide array binding signal intensity
PPLPRAPPVPPATFE	≤ 0

Each binder was assayed against CaLsb4 in the same assay as above.
How it was run: as §1

Binder	SPOT peptide array binding signal intensity
PPLPRAPPVPPATFE	≤ 0

Each binder was assayed against CaMyo5 in the same assay as above.
How it was run: as §1

Binder	SPOT peptide array binding signal intensity
PPLPRAPPVPPATFE	104

What follows are binders tested against CaNbp2 in the same assay as above.
How it was run: as §1

Binder	SPOT peptide array binding signal intensity
PPLPRAPPVPPATFE	1100

What follows are binders tested against CaRvs167 in the same assay as above.
How it was run: as §1

Binder	SPOT peptide array binding signal intensity
PPLPRAPPVPPATFE	≤ 0

These binders were tested against CaRvs167-3 in the same assay as above.
How it was run: as §1

Binder	SPOT peptide array binding signal intensity
PPLPRAPPVPPATFE	≤ 0

What follows are binders tested against CaSho1 in the same assay as above.
How it was run: as §1

Binder	SPOT peptide array binding signal intensity
PPLPRAPPVPPATFE	14

These binders were tested against CaSla1-D1-D2 in the same assay as above.
How it was run: as §1

Binder	SPOT peptide array binding signal intensity
PPLPRAPPVPPATFE	2

Each binder was assayed against CaSla1-D3 in the same assay as above.
How it was run: as §1

Binder	SPOT peptide array binding signal intensity
PPLPRAPPVPPATFE	1

The binders below were run against ScAbp1 in the same assay as above.
How it was run: as §1

Binder	SPOT peptide array binding signal intensity
PPLPRAPPVPPATFE	4.5

Each binder was assayed against ScBbc1 in the same assay as above.
How it was run: as §1

Binder	SPOT peptide array binding signal intensity
PPLPRAPPVPPATFE	≤ 0

These binders were tested against ScBem1-D1 in the same assay as above.
How it was run: as §1

Binder	SPOT peptide array binding signal intensity
PPLPRAPPVPPATFE	≤ 0

The binders below were run against ScBzz1-D1 in the same assay as above.
How it was run: as §1

Binder	SPOT peptide array binding signal intensity
PPLPRAPPVPPATFE	4.5

Each binder was assayed against ScBzz1-D2 in the same assay as above.
How it was run: as §1

Binder	SPOT peptide array binding signal intensity
PPLPRAPPVPPATFE	≤ 0

What follows are binders tested against ScCyk3 in the same assay as above.
How it was run: as §1

Binder	SPOT peptide array binding signal intensity
PPLPRAPPVPPATFE	≤ 0

These binders were tested against ScFus1 in the same assay as above.
How it was run: as §1

Binder	SPOT peptide array binding signal intensity
PPLPRAPPVPPATFE	11

The binders below were run against ScHof1 in the same assay as above.
How it was run: as §1

Binder	SPOT peptide array binding signal intensity
PPLPRAPPVPPATFE	241

The binders below were run against ScHse1 in the same assay as above.
How it was run: as §1

Binder	SPOT peptide array binding signal intensity
PPLPRAPPVPPATFE	≤ 0

Each binder was assayed against ScLsb1 in the same assay as above.
How it was run: as §1

Binder	SPOT peptide array binding signal intensity
PPLPRAPPVPPATFE	1

What follows are binders tested against ScLsb2 in the same assay as above.
How it was run: as §1

Binder	SPOT peptide array binding signal intensity
PPLPRAPPVPPATFE	11

What follows are binders tested against ScLsb3 in the same assay as above.
How it was run: as §1

Binder	SPOT peptide array binding signal intensity
PPLPRAPPVPPATFE	84

What follows are binders tested against ScLsb4 in the same assay as above.
How it was run: as §1

Binder	SPOT peptide array binding signal intensity
PPLPRAPPVPPATFE	≤ 0

These binders were tested against ScMyo3 in the same assay as above.
How it was run: as §1

Binder	SPOT peptide array binding signal intensity
PPLPRAPPVPPATFE	1100

Each binder was assayed against ScMyo5 in the same assay as above.
How it was run: as §1

Binder	SPOT peptide array binding signal intensity
PPLPRAPPVPPATFE	463

Each binder was assayed against ScNbp2 in the same assay as above.
How it was run: as §1

Binder	SPOT peptide array binding signal intensity
PPLPRAPPVPPATFE	200

The binders below were run against ScPex13 in the same assay as above.
How it was run: as §1

Binder	SPOT peptide array binding signal intensity
PPLPRAPPVPPATFE	95

The binders below were run against ScRvs167 in the same assay as above.
How it was run: as §1

Binder	SPOT peptide array binding signal intensity
PPLPRAPPVPPATFE	33.5

The binders below were run against ScSho1 in the same assay as above.
How it was run: as §1

Binder	SPOT peptide array binding signal intensity
PPLPRAPPVPPATFE	81

What follows are binders tested against ScSla1-D1-D2 in the same assay as above.
How it was run: as §1

Binder	SPOT peptide array binding signal intensity
PPLPRAPPVPPATFE	≤ 0

What follows are binders tested against ScSla1-D3 in the same assay as above.
How it was run: as §1

Binder	SPOT peptide array binding signal intensity
PPLPRAPPVPPATFE	≤ 0

The binders below were run against SpAbp1-D1 in the same assay as above.
How it was run: as §1

Binder	SPOT peptide array binding signal intensity
PPLPRAPPVPPATFE	7

The binders below were run against SpBbc1 in the same assay as above.
How it was run: as §1

Binder	SPOT peptide array binding signal intensity
PPLPRAPPVPPATFE	1

What follows are binders tested against SpBzz1-D1 in the same assay as above.
How it was run: as §1

Binder	SPOT peptide array binding signal intensity
PPLPRAPPVPPATFE	566

These binders were tested against SpBzz1-D2 in the same assay as above.
How it was run: as §1

Binder	SPOT peptide array binding signal intensity
PPLPRAPPVPPATFE	23.2

What follows are binders tested against SpCyk3 in the same assay as above.
How it was run: as §1

Binder	SPOT peptide array binding signal intensity
PPLPRAPPVPPATFE	≤ 0

Each binder was assayed against SpHof1 in the same assay as above.
How it was run: as §1

Binder	SPOT peptide array binding signal intensity
PPLPRAPPVPPATFE	1

These binders were tested against SpHof1-2 in the same assay as above.
How it was run: as §1

Binder	SPOT peptide array binding signal intensity
PPLPRAPPVPPATFE	707

What follows are binders tested against SpHof1-3 in the same assay as above.
How it was run: as §1

Binder	SPOT peptide array binding signal intensity
PPLPRAPPVPPATFE	125

What follows are binders tested against SpHse1 in the same assay as above.
How it was run: as §1

Binder	SPOT peptide array binding signal intensity
PPLPRAPPVPPATFE	30.8

The binders below were run against SpLsb1 in the same assay as above.
How it was run: as §1

Binder	SPOT peptide array binding signal intensity
PPLPRAPPVPPATFE	1.75

The binders below were run against SpLsb4 in the same assay as above.
How it was run: as §1

Binder	SPOT peptide array binding signal intensity
PPLPRAPPVPPATFE	≤ 0

The binders below were run against SpMyo1 in the same assay as above.
How it was run: as §1

Binder	SPOT peptide array binding signal intensity
PPLPRAPPVPPATFE	422

Each binder was assayed against SpNbp2 in the same assay as above.
How it was run: as §1

Binder	SPOT peptide array binding signal intensity
PPLPRAPPVPPATFE	17

Each binder was assayed against SpPex13 in the same assay as above.
How it was run: as §1

Binder	SPOT peptide array binding signal intensity
PPLPRAPPVPPATFE	≤ 0

These binders were tested against SpRvs167 in the same assay as above.
How it was run: as §1

Binder	SPOT peptide array binding signal intensity
PPLPRAPPVPPATFE	88

The binders below were run against SpSla1-D1-D2 in the same assay as above.
How it was run: as §1

Binder	SPOT peptide array binding signal intensity
PPLPRAPPVPPATFE	3

These binders were tested against SpSla1-D3 in the same assay as above.
How it was run: as §1

Binder	SPOT peptide array binding signal intensity
PPLPRAPPVPPATFE	≤ 0
